# According to the supplement of paper PMC6555819:
# Key:
# Assay in all cases: PBM binding z-score (relative to random genomic background probes); higher = stronger binding; sequences stand for … in GC…GCGATTGACAGCGTAGAATGAAGG
# [1] = system: LXRa:RXRa (NR concentration 270 nM, RXRa partner concentration 90 nM)
# Outline: (§1)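 Each nuclear receptor dimer, without ligand, was incubated for 1 h on custom Agilent 4×180K protein-binding microarrays. Binding was detected with antibodies against each partner (one per run), and scanned fluorescence was regression-normalized. The binding z-scores are referenced to random human genomic background probes.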
# [2] = system: LXRa homodimer (NR concentration 270 nM)
# Outline: as §1
# [3] = system: LXRb homodimer (NR concentration 270 nM)
# Outline: as §1
# [4] = system: PPARg:RXRa (NR concentration 180 nM, RXRa partner concentration 90 nM)
# Outline: as §1
# [5] = system: PPARg:RXRa 270nM:90nM, anti-RXR (NR concentration 270 nM, RXRa partner concentration 90 nM)
# Outline: as §1
# [6] = system: PPARg:RXRa 30nM:10nM, anti-RXR (NR concentration 30 nM, RXRa partner concentration 10 nM)
# Outline: as §1
# [7] = system: PPARg:RXRa 90nM:30nM, anti-RXR (NR concentration 90 nM, RXRa partner concentration 30 nM)
# Outline: as §1
# [8] = system: PPARg:RXRa DBDmut IVT, anti-RXR (DBD mutation: RXRa K156A/R161A, NR concentration 270 nM, RXRa partner concentration 90 nM)
# Outline: as §1
# [9] = system: PPARg:RXRa IVT, anti-PPARg (NR concentration 270 nM, RXRa partner concentration 90 nM)
# Outline: as §1
# [10] = system: PPARg DBDmut:RXRa IVT, anti-PPARg (DBD mutation: PPARg1 K132A/R137A, NR concentration 270 nM, RXRa partner concentration 90 nM)
# Outline: as §1
# [11] = system: PPARg DBDmut IVT, anti-PPARg (DBD mutation: PPARg1 K132A/R137A, NR concentration 270 nM)
# Outline: as §1
# [12] = system: PPARg homodimer (NR concentration 180 nM)
# Outline: as §1
# [13] = system: PXR:RXRa (NR concentration 270 nM, RXRa partner concentration 90 nM)
# Outline: as §1
# [14] = system: PXR homodimer (NR concentration 270 nM)
# Outline: as §1
# [15] = system: RARa:RXR (NR concentration 270 nM, RXRa partner concentration 90 nM)
# Outline: as §1
# [16] = system: RARa homodimer (NR concentration 270 nM)
# Outline: as §1
# [17] = system: RARb:RXRa (NR concentration 270 nM, RXRa partner concentration 90 nM)
# Outline: as §1
# [18] = system: RARb homodimer (NR concentration 270 nM)
# Outline: as §1
Sequence,PBM binding z-score [1],PBM binding z-score [2],PBM binding z-score [3],PBM binding z-score [4],PBM binding z-score [5],PBM binding z-score [6],PBM binding z-score [7],PBM binding z-score [8],PBM binding z-score [9],PBM binding z-score [10],PBM binding z-score [11],PBM binding z-score [12],PBM binding z-score [13],PBM binding z-score [14],PBM binding z-score [15],PBM binding z-score [16],PBM binding z-score [17],PBM binding z-score [18]
CCGACTGGGGCAAGGTCACCATAACGCACAGCCA,2.82,0.471,-0.792,4.78,4.63,2.12,3.78,3.03,4.62,0.00337,-0.825,2.64,3.25,0.544,3.76,0.752,4.25,4.23
TGTATGAGGTTAAAGATCAGGGAACGTGGCGTCG,3.09,0.262,1.41,4.1,5.21,3,4.93,0.702,1.99,0.959,0.628,1.78,2.38,0.249,3.55,1.35,2.49,1.35
CCTTACGGGTCCCTCCAGGTTATAGCATCGGAGT,-0.148,-0.112,-0.475,-0.172,-0.6,-0.679,-0.697,-1.14,-0.601,-1.12,-1.29,0.547,0.139,-0.00641,0.181,-0.487,0.0941,0.0845
CGAACTAGGTCAAGGCCAGTGAATCTCCGCACGC,2.42,0.284,-0.563,7.33,6.58,3.87,6.13,8.07,8.42,3.5,2.31,1.99,1.35,-0.029,2.32,0.0978,4.11,3.35
TCTATTAGTTGATTAGGGCAACCGAAACAGCGGA,0.552,0.193,0.613,0.303,2.14,3.65,2.63,2.02,1.84,0.572,0.488,1.34,0.609,0.491,1.03,1.33,0.953,0.738
ATTTGTAGGTTACATCCGGGTCATTCAGGCTATG,5.11,2.84,1.83,4.22,4.28,2.12,3.26,6.92,6.29,3.31,2.1,3.38,4.12,4.01,4.19,2.72,2.77,3.43
CCTACTGGGCCAAAAAGTTCATTGATGCCGATAA,1.47,2.92,-0.369,1.09,1.53,0.0164,1.05,3.74,2.64,-1.13,-0.236,1.35,2.98,9.58,1.23,0.294,2.24,2.64
TAGCCGAGGTCATTCAGGGGCCAGTATAGAAAGC,6.28,2.47,2.89,6.14,5.81,2.43,4.55,1.75,3.9,1.06,1.57,4.27,5.92,2.27,6.51,0.64,5.27,4.49
CGAACTAGGTCATTGACAGGACAGTGGATAGTAA,2.74,0.471,0.232,7.3,6.07,3.68,5.3,8.44,7.98,2.72,1.77,1.39,1.52,0.501,2.02,-0.303,3.53,2.83
AGCGAAAGGTCGAGGTGAGTATAGAGAAAGGGAA,3.18,-0.189,-0.246,3.81,4.31,1.4,3.37,0.228,2.26,0.0948,0.386,1.75,2.52,0.259,3.19,0.743,4.03,2.64
CCTAGTTGTTCAGGAGGTCACACACCGGATATGA,4.36,3.87,1.61,2.04,2.98,1.11,1.87,0.958,2.97,1.15,0.86,3.91,4.18,2.15,4.4,2.25,3.62,4.15
CGTCCAAGGTCGAAGGTCAGTGAAGAGATGACGG,3.14,0.000668,-0.645,5.43,5.79,3.26,5.18,0.518,2.36,-0.273,-0.43,1.19,3.61,0.105,5.45,0.117,3.98,3.62
CGCACTAGGTCATCCAGGACAGTGAATACATTGA,2.83,0.736,0.107,7.36,6.27,3.65,5.62,7.71,8.07,2.66,1.65,1.92,1.97,0.888,2.65,0.479,3.88,3.11
CGTCCGAGGTCATAGGAGGTCAGTGAAGACAGAT,7.86,5.54,1.19,6.96,6.5,2.81,5.53,3.62,4.71,1.87,0.417,5.49,7.21,6.7,6.7,2.36,5.36,5.04
